About 83,000 compounds went through this panel and 20% of them were active in at least one assay; those are over-represented in the sample as a whole.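 For each line, cells grew in 96-well plates with the test compound present at a single concentration for 48 hours.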 A number with no mark means an inactive call. Activity calls are given as the source filed them. Rule for the calls: active = growth percent below 10; inactive = the rest.

Holding throughout (assay): NCI-60 one-dose screen, 48 h (100 = growth as untreated, 0 = no growth, -100 = all killed)
Test [1] concerns K-562 leukemia. The settings on record: 10 µM unless noted.
Test [2] has as its system MALME-3M melanoma. The settings on record: 10 µM unless noted.
Test [3] has as its system MDA-MB-231 breast. The settings on record: 10 µM unless noted.
For test [4], the system named is RXF 393 renal. The settings on record: 10 µM unless noted.
Test [5] has as its system SF-268 CNS. The settings on record: 10 µM unless noted.
Test [6] deals with SF-295 CNS. The settings on record: 10 µM unless noted.
Test [7] deals with SF-539 CNS. The settings on record: 10 µM unless noted.
Test [8] has as its system UACC-257 melanoma. The settings on record: 10 µM unless noted.
Test [9] relates to M14 melanoma. The settings on record: 10 µM unless noted.
Test [10] relates to HCT-15 colon. The settings on record: 10 µM unless noted.
In test [11] the test system is HT29 colon. The settings on record: 10 µM unless noted.
The test system of test [12] is SNB-75 CNS. The settings on record: 10 µM unless noted.
Test [13] relates to SNB-19 CNS. The settings on record: 10 µM unless noted.
For test [14], the system named is U251 CNS. The settings on record: 10 µM unless noted.
For test [15], the system named is PC-3 prostate. The settings on record: 10 µM unless noted.
Test [16] relates to SK-MEL-5 melanoma. The settings on record: 10 µM unless noted.
Test [17] relates to UACC-62 melanoma. The settings on record: 10 µM unless noted.
Test [18] has as its system LOX IMVI melanoma. The settings on record: 10 µM unless noted.
Test [19] relates to SK-MEL-28 melanoma. The settings on record: 10 µM.
The subject of test [20] is SK-MEL-2 melanoma. The settings on record: 10 µM unless noted.

As to `O=C(N/N=C/c1ccccc1Cl)C(=O)Nc1cccc(C(F)(F)F)c1`, the growth is 85.3% in test [1]; 111% in test [2]; 99.3% in [3]; 97.9% in test [4]; 105% in test [5]; 87.7% in [6]. Further, the growth was 102% in test [7]; 103% in test [8]; 105% in test [9]; 97.1% in test [10]; 97.4% in test [11]; 116% in test [12]. The growth was 94.1% in test [13]; 96.9% in test [14]; 106% in test [15]; 96.6% in test [16]; 91.2% in test [17]; 94.9% in test [18]. Moreover, the growth in test [19] and in test [20] was 113% in each case.
For the molecule `O=C1Nc2ccccc2/C1=C/c1ccc[nH]1`, the growth in test [1] was 107%; in test [2], 94.5%; in test [3] it was 40.3%; in test [4] it was 80.5%; in test [5], 92.1%; in test [6], 102%. Moreover, the growth in [7] was 86.6%; in [8], 96.6%; in test [9], 89.8%; in test [10], 42.1%; in test [11], 110%; in [12], 105%. Besides, the growth was 90.3% in test [13]; 83% in [14]; 106% in test [15]; 58.7% in test [16]; 97.7% in [17]; 98.8% in test [18]. The growth in [19] was 114%; in test [20], 103%.
Consider `O=C(COc1cc(O)c2c(=O)cc(-c3ccccc3)oc2c1)Nc1ccccc1`, for which the growth in test [1] was 95.3%; in [2], 97.7%; in test [3] it was 72.9%; in [4], 98.3%; in test [5], 91%; in test [6], 101%. The growth is 91% in test [7]; 97.3% in [8]; 85.4% in [9]; 96% in test [10]; 106% in test [11]; 88% in test [12]. The growth was 87.4% in [13]; 93.7% in test [14]; 86.2% in test [15]; 99% in test [16]; 93.7% in [17]; 89.6% in [18]. For the same molecule, the growth in [19] was 107%; in test [20], 96.6%.
As to `CCN1C(=O)N(CC)C2C1NC(=S)N2/N=C/C=C/c1ccccc1OC` (stereo not given), the growth is 9.29% (active) in test [1]; 55.1% in test [2]; 13.3% in [3]; 35.3% in [4]; 26.7% in test [5]; 11.1% in [6]. Also, the growth is -8.21% (active) in test [7]; 71.9% in [8]; 7.43% (active) in test [9]; 9.07% (active) in test [10]; 2.77% (active) in test [11]; 44.8% in test [12]. The growth in test [13] was 26.5%; in test [14] it was 20.8%; in test [15], 25.2%; in test [16], -40.7% (active); in [17], 25.8%; in [18], 21.1%. Moreover, the growth in [19] is 56.7%; in test [20], 32.6%.
In the case of `CNCCNc1nc2ccccc2c2c(=O)c3cccc(C)c3sc12`, the growth in test [1] was -52.5% (active); in test [2], -11.3% (active); in [3], -18% (active); in [4], 50.8%; in test [5], 53.7%; in test [6], 76%. Besides, the growth is 52.4% in test [7]; 82% in test [8]; -40.9% (active) in [9]; -21.3% (active) in test [10]; -25.6% (active) in [11]; 38.4% in [12]. Besides, the growth in test [13] was 53.2%; in test [14], 25.4%; in test [15], 41.4%; in test [16], 46.3%; in test [17], 42%; in [18] it was -85.6% (active). Besides, the growth in test [19] was -60.1% (active); in [20], 91.4%.
On to `O=S1(=O)CCN(Cc2ccccc2)CC1`, for which the growth was 101% in [1]; 112% in [2]; 105% in [3]; 121% in test [4]; 92.2% in test [5]; 97% in test [6]. For the same molecule, the growth in test [7] was 95.6%; in [8], 105%; in [9], 90.3%; in test [10], 92.8%; in test [11] it was 103%; in test [12], 111%. In addition, the growth is 92% in test [13]; 104% in test [14]; 101% in [15]; 96.5% in test [16]; 106% in test [17]; 98.3% in test [18]. For the same molecule, the growth in [19] was 102%; in test [20] it was 119%.

Source of the values: PubChem BioAssay (NCI).
